Our source for the growth values is PubChem BioAssay (NCI).

The structures appear in SMILES notation. Compounds without any hit were thinned out: in the full panel of roughly 83,000, 20% have a hit.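 Cells were grown in 96-well plates and exposed to the test compound at a single concentration for 48 hours; results are reported as percent growth, with values below 10 considered active.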 Unmarked numbers belong to inactive results. Active and inactive are the calls of the source.

Holding throughout (experiment): NCI-60 one-dose screen, 48 h (100 = growth as untreated, 0 = no growth, -100 = all killed)
Conditions in all cases: 10 µM unless noted

The test system of assay [1] is NCI-H23 lung.
Assay [2] has as its system NCI-H226 lung.
Assay [3] relates to NCI-H322M lung.
The test system of assay [4] is HOP-62 NSCLC.
Assay [5] concerns NCI-H460 lung.
Assay [6] deals with NCI-H522 lung.
Assay [7] has as its system A549/ATCC NSCLC.
Assay [8] concerns 786-0 renal.
Assay [9] deals with COLO 205 colon.
For assay [10], the system named is DU-145 prostate.
In assay [11] the test system is K-562 leukemia.
Assay [12] concerns MALME-3M melanoma.
The test system of assay [13] is MDA-MB-231 breast.
For assay [14], the system named is RXF 393 renal.
Assay [15] concerns SF-268 CNS.
Assay [16] concerns SF-295 CNS.
In assay [17] the test system is SF-539 CNS.
Assay [18] deals with UACC-257 melanoma.
Assay [19] concerns M14 melanoma.
The test system of assay [20] is HOP-92 NSCLC.

Consider `C=C(C)[C@@H]1CC[C@]2(C(=O)N3CCNCC3)CC[C@]3(C)[C@H](CC[C@@H]4[C@@]5(C)C/C(=C/c6ccncc6)C(=O)C(C)(C)[C@@H]5CC[C@]43C)[C@@H]12`, for which the growth in assay [1] is 103%; in assay [2] it was 95.7%; in assay [3], 110%; in assay [4], 107%; in assay [5], 107%; in [6] it was 96.8%. The growth in [7] was 102%; in assay [8] it was 108%; in assay [9], 113%; in [10] it was 113%; in [11], 97.3%; in assay [12], 114%. Besides, the growth in [13] was 116%; in assay [14], 117%; in [15] it was 103%; in [16] it was 104%; in assay [17], 105%; in assay [18], 104%. Also, the growth in [19] is 108%.

For `O=C1NN(C(=O)c2ccc(Cl)cc2)C(c2ccccc2)=N/C1=C\c1ccc(F)cc1`, the growth in assay [1] was 84%; in assay [2] it was 92.1%; in [3], 89.7%; in assay [4], 99.1%; in assay [5], 94.6%; in assay [6], 96.5%. Further, the growth in assay [7] is 87.5%; in assay [8] it was 76.5%; in assay [9] it was 109%; in assay [10] it was 112%; in assay [11], 83.2%; in assay [12], 85.6%. For the same compound, the growth is 68% in [13]; 84.2% in assay [14]; 105% in [15]; 72.9% in assay [16]; 84.8% in assay [17]; 102% in assay [18]. Further, the growth in assay [19] is 86.2%.

For the compound `O=C(Nc1ccncc1)C(=O)c1cn(S(=O)(=O)c2ccccc2F)c2ccccc12`, the growth in assay [1] was 25.9%; in [2] it was 56.8%; in assay [3] it was 97.2%; in [4], 38.4%; in assay [5] it was 75.8%; in [20] it was 24.6%. Besides, the growth in [7] was 71.8%; in assay [8], 36.9%; in assay [9] it was 103%; in assay [10] it was 24.9%; in assay [11] it was 22.8%; in assay [12], 41.2%. For the same compound, the growth in assay [13] was 39.9%; in assay [14], 28.6%; in assay [15], 42.2%; in [16], 22.5%; in [17], 6.94% (active); in assay [18], 63.1%. In addition, in [19], the growth is 14.8%.

For the compound `COc1ccc(-c2cn(-c3cccc(C(=O)/C=C/c4cc(OC)c(OC)c(OC)c4)c3)c(=O)[nH]2)cc1OC`, the growth was 93.9% in assay [1]; 87.9% in [2]; 95.5% in assay [3]; 93% in assay [4]; 91% in [5]; 74.4% in [6]. In addition, the growth in [7] is 89.5%; in assay [8], 80.2%; in assay [9], 90.9%; in [10], 98.6%; in [11], 50.7%; in [12] it was 86%. Moreover, the growth in [13] is 72.1%; in assay [14] it was 65.8%; in assay [15], 65.8%; in assay [16] it was 96.5%; in assay [17] it was 76.5%; in [18], 80.1%. In addition, in assay [19], the growth was 80.1%.

On to `NC1=NN(O)C2=CC([N+](=O)[O-])C=CC2=N1` (stereo unspecified), for which the growth in [1] is 97%; in assay [2] it was 110%; in [3], 113%; in [4], 98.9%; in assay [5] it was 110%; in [6] it was 94.2%. Besides, the growth in assay [7] was 110%; in [8] it was 103%; in [9], 111%; in [10] it was 114%; in [11] it was 103%; in assay [12], 137%. Moreover, the growth in [13] is 118%; in assay [14], 115%; in [15] it was 101%; in assay [16] it was 117%; in assay [17], 98.5%; in assay [18], 94.8%. Moreover, the growth in assay [19] is 113%.

As for `Cc1nn(-c2ccc(Cl)cc2)c2ncnc(N/N=C/c3cccc([N+](=O)[O-])c3)c12`, the growth in [1] is 94.3%; in [2], 104%; in assay [3] it was 96.4%; in assay [4] it was 107%; in [20], 20.4%; in [6], 103%. Also, the growth in [7] was 104%; in assay [8], 96.4%; in [9], 95.3%; in assay [10], 68.7%; in assay [11], 17.4%; in [12], 97.2%. Besides, the growth in assay [13] was 102%; in [14] it was 110%; in [15] it was 58%; in assay [16], 101%; in assay [17] it was 106%; in assay [18] it was 103%.

With `O=C(CN1CCN(c2cc3c(cc2F)c(=O)c(C(=O)N/N=C/c2ccccc2O)cn3C2CC2)CC1)N/N=C\c1ccccc1O`, the growth was 28.2% in assay [1]; 36.4% in [2]; 25.4% in assay [3]; 24.5% in [4]; 52% in assay [20]; 22.6% in [6]. Also, the growth in [7] is 17.8%; in [8], 7.83% (active); in [9] it was 17.4%; in assay [10], 21.2%; in [11] it was 8.3% (active); in assay [12], 22.3%. The growth in [13] is 25.3%; in assay [14] it was 27.9%; in assay [15], 16.6%; in assay [16] it was 21.5%; in assay [17] it was 11.1%; in assay [18], 20%. In addition, in assay [19], the growth was -27.6% (active).

`COc1ccc(-c2cnnn2-c2nonc2-n2cccc2)cc1OC`: the growth in assay [1] was 67.8%; in assay [2], 88.8%; in assay [3] it was 96.8%; in [4], 55.8%; in assay [20], 72%; in assay [6], 27.4%. In addition, the growth in assay [7] was 47.2%; in assay [8], 88.3%; in assay [9] it was 44.4%; in assay [10], 80.9%; in assay [11] it was 3.29% (active); in assay [12] it was 25.1%. The growth in [13] is 65.7%; in assay [14], 75.6%; in [15], 71.8%; in [18] it was 79.6%; in assay [19], 39.9%.

On to `S=c1[nH]nc(-c2cc3ccc2CCc2ccc(cc2)CC3)n1-c1ccccc1`, for which the growth in assay [1] was 98%; in assay [2], 107%; in [3], 96.4%; in [4] it was 106%; in assay [5], 99.6%; in assay [7], 93.1%. Further, the growth in assay [9] was 106%; in assay [10], 101%; in assay [11] it was 87%; in assay [12], 100%; in assay [13], 95%; in assay [14] it was 129%. The growth was 113% in [15]; 91.7% in assay [16]; 110% in assay [17]; 103% in assay [18]; 97.2% in assay [19].
